One assay deals with EIF4EBP2. Kind of assay: pooled miR-30 sensor sort-seq; sequence = guide strand. The following applies: shRNA.
For AAACTTTCTGTCATAAATGATT, the sensor-assay potency score (higher = more potent) is -1.63.

Consider TGGTGCAATAGTCATGAGGTAG, for which the sensor-assay potency score (higher = more potent) is -1.72.

The sequence ATAGTCATGAGGTAGCTGCGCG displayed a sensor-assay potency score (higher = more potent) of -0.462.

Regarding TCGCTGATGGCCACGGTGCGGG, the sensor-assay potency score (higher = more potent) was -1.63.

Consider TAAATGATTCGAGTTCCTCCCG, for which the sensor-assay potency score (higher = more potent) amounted to 0.0359.

For ATGTTTCCTGTCGTGATTGTTC, the sensor-assay potency score (higher = more potent) is -0.959.

For AATGATTCGAGTTCCTCCCGGT, the sensor-assay potency score (higher = more potent) was found to be 0.498.

Take TTCAATTAAGGTGCCAGGGCTA: the sensor-assay potency score (higher = more potent) was -0.657.

Consider AATTGTTTACTTCTACTTTGGA, for which the sensor-assay potency score (higher = more potent) came out at 0.534.

As to TTGGAGTCTTCAATTAAGGTGC, the sensor-assay potency score (higher = more potent) was -0.116.

Consider TCAAATTGTTTACTTCTACTTT, for which the sensor-assay potency score (higher = more potent) is -0.42.

TTTCTGTCATAAATGATTCGAG came in with a sensor-assay potency score (higher = more potent) of -0.301.

In turn, TTCTGTCATAAATGATTCGAGT came in with a sensor-assay potency score (higher = more potent) of -1.23.

Consider TACTTTGGAGTCTTCAATTAAG, for which the sensor-assay potency score (higher = more potent) was -1.27.

Sequence TAGTCATGAGGTAGCTGCGCGG showed a sensor-assay potency score (higher = more potent) of -1.17.

Regarding TACTTCTACTTTGGAGTCTTCA, the sensor-assay potency score (higher = more potent) was -0.613.

On to TCCAACAGAAACTTTCTGTCAT, for which the sensor-assay potency score (higher = more potent) was -0.136.

Sequence AAATGATTCGAGTTCCTCCCGG displayed a sensor-assay potency score (higher = more potent) of -0.69.

Take TTGTTCAAATTGTTTACTTCTA: the sensor-assay potency score (higher = more potent) is -0.655.

Sequence TTCTACTTTGGAGTCTTCAATT had a sensor-assay potency score (higher = more potent) of -1.52.

TTGTTCAAGTTGTTCAAATTGT showed a sensor-assay potency score (higher = more potent) of -0.233.

AATAGTCATGAGGTAGCTGCGC had a sensor-assay potency score (higher = more potent) of -0.823.

In turn, TGATTCGAGTTCCTCCCGGTGT registered a sensor-assay potency score (higher = more potent) of -0.789.

The sequence TGTTCAAATTGTTTACTTCTAC had a sensor-assay potency score (higher = more potent) of -0.311.

For a further assay, the target named is ELF2. The assay is described as above. The conditions noted are these: shRNA.
Sequence TTTGTCTGCAGTTGACACTGTG displayed a sensor-assay potency score (higher = more potent) of 0.266.

On to TTCACTTTTGTCATCATCTATG, for which the sensor-assay potency score (higher = more potent) is -0.773.

TTGATAGTCTCATTACAGGTGT gave a sensor-assay potency score (higher = more potent) of -0.336.

Turning to TTCTTCTGCCACATCTTGCATC, the sensor-assay potency score (higher = more potent) is -0.811.

The sequence TTGTTCTTCTGCCACATCTTGC returned a sensor-assay potency score (higher = more potent) of -0.939.

For the sequence TGTCATTACAACAGGTACCTGC, the sensor-assay potency score (higher = more potent) turned out to be 0.12.

TTTCACATCATGTTCTTGCTTT gave a sensor-assay potency score (higher = more potent) of 0.568.

Regarding TTTATCTTGAAGTAGATCTAAA, the sensor-assay potency score (higher = more potent) was -0.649.

For the sequence ATCATCATAAACCAGAACCTGG, the sensor-assay potency score (higher = more potent) is -0.854.

As to TAGTAGTATCTCAAAGCTCGTC, the sensor-assay potency score (higher = more potent) was -0.0908.

On to TTGATTTTCTACTCCATTGCTG, for which the sensor-assay potency score (higher = more potent) turned out to be 0.197.

TTTTATCTTGAAGTAGATCTAA yielded a sensor-assay potency score (higher = more potent) of -0.166.

In the case of TTGTCTGCAGTTGACACTGTGC, the sensor-assay potency score (higher = more potent) was -0.232.

As to TGATATTCACAACTCTAGCTAC, the sensor-assay potency score (higher = more potent) is -0.607.

The record behind these values is the OligoGym collection.
Further: reference of the scale not given here.
